In the library only some 2.4% were active in any assay of this set; here they are far more common.
D2 PAM-1: human D2 receptor positive allosteric modulation. AID 624464. P14416. DiscoveRx D2 beta-arrestin cells, luminescence, 90 min; 100% = 57 uM dopamine signal. 0.23% of 360,000 active. potentiation, % (no concentration beside the values); in the data active = potentiation above about 50%
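PathHunter D2 cells, attached overnight at 37 deg C, received compound in DMSO plus dopamine at EC20 (50 nM final) for 90 min at 37 deg C. Beta-arrestin recruitment was read as luminescence after 1 h with detection reagent at ambient temperature.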
D2 antag: antagonizes the human D2 dopamine receptor | P14416 | inhibition, % at 10 µM | 2% of 340,000 active | HEK293 TREx D2 cells, calcium flux, dopamine EC80; in the data active = inhibition above about 30%; inactive = below that, where a call was filed; also: 0% is about no effect
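Tetracycline-induced HEK293 T-REx cells expressing D2 force-coupled to calcium signalling were dye-loaded, exposed to compound for 180 s, then challenged with an EC80 of dopamine; calcium flux was followed kinetically for a further 180 s.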
D2 ag-1: activates the human D2 dopamine receptor | P14416 | DiscoveRx PathHunter D2 beta-arrestin, luminescence, 90 min; 100% = 57 uM dopamine signal | AID 624465 | activation, % (no concentration beside the values) | 0.084% of 360,000 active; in the data active = activation above about 40%
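DiscoveRx PathHunter D2 beta-arrestin cells (2,100/well) attached overnight, then compound-stimulated 90 min at 37 C in HBSS/10 mM HEPES/0.1% Tween-20 buffer; beta-galactosidase complementation read by luminescence after 1 h at ambient temperature. Dopamine 57 uM final (EC100) as control.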
B2AR arrestin: recruits beta-arrestin to the human beta2-adrenergic receptor; beta-arrestin recruitment to beta2AR, cell-based reporter; Potency, µM (titrated, usually from 46.1 µM), for inactives: at the highest dose activation, hits mostly activators; 0.02% of 330,000 active; active = well fitted activation curve with a large enough effect;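 also: potency is read from the fitted curve at half-maximal effect; 0% = DMSO controls and full agonism = EC100 isoproterenol or metaproterenol; nearly all actives have a fitted effect of over 65% in size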
Target sequence (P07550 whole entry, looked up): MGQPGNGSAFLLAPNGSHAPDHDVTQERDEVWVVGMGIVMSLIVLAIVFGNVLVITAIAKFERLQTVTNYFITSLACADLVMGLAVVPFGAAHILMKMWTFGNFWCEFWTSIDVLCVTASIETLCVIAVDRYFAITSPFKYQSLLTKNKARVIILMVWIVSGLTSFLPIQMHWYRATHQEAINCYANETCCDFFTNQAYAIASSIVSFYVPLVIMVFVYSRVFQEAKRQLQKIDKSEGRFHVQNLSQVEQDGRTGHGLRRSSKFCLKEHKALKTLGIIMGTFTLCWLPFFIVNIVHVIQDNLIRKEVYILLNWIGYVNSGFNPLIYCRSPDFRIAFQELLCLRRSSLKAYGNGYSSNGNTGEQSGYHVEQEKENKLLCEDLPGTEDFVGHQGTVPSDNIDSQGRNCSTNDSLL
D2 PAM-2: positive allosteric modulators of human D2 dopamine receptor; P14416; HEK293 T-REx D2, calcium flux, EC20 dopamine potentiation; potentiation, % at 10 µM; 0.34% of 340,000 active;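 active = potentiation over 3 SD above the plate norm, cut at about 30% in these data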; also: 0% is about no effect
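Tetracycline-induced Hek293 Trex D2 cells, force-coupled to calcium, loaded with no-wash calcium dye. Compound added with 180 s kinetic read for agonism, then EC20 dopamine and a further 180 s read for potentiation.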
D2 ag-2: D2 dopamine receptor (human) agonism | AID 485358 | 0.53% of 340,000 active | P14416 | HEK293 T-REx D2 cells, calcium flux agonist mode | activation, % at 2 µM;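 active = activation over 3 SD above normal in the single-dose calcium agonist read, cut at about 30% in these data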; also: 0% is about no effect
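Tetracycline-induced HEK293 T-REx cells with force-coupled D2 receptor, plated overnight at 30 C, loaded with no-wash calcium dye. After a 10 s baseline, compound was pin-added and calcium flux read kinetically for 180 s; calcium rises flagged agonists.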
Active calls of the source: *; ? = inconclusive; / = no result given.

SMILES | D2 PAM-1 | D2 antag | D2 ag-1 | B2AR arrestin | D2 PAM-2 | D2 ag-2
O=C(COc1ccc(S(=O)(=O)NCc2ccccc2)cc1Cl)N1CCOCC1 | -5 | 4 | -3 | 0% | -10 | 0
COC(=O)c1ccc(CN2C(=O)c3ccccc3C2=O)cc1 | 1 | -10 | 1 | 0% | 3 | 0
Cc1cc(C)c(-n2c(SCCS(=O)(=O)c3ccc(F)cc3)n[nH]c2=O)c(C)c1 | 0 | -21 | 4 | -1% | -1 | 0
COc1ccc(OC)c(CCNC(=O)Cc2ccc(NC3=NC4CS(=O)(=O)CC4S3)cc2)c1 (stereo not drawn) | -5 | 27 | -4 | 0% | -3 | -1
Cc1ccc(CSCCNC(=O)CSCc2ccc([N+](=O)[O-])cc2)cc1 | -15 | 32* | 0 | 0% | -9 | -3
CC1(C(=O)NS(C)(=O)=O)CCN1C(=O)Cc1ccc(Cl)cc1Cl (stereo not drawn) | 1 | / | -5 | / | / | /
Cc1nc(NCC2CCCO2)[nH]c(=O)c1CCC(C)C (stereo not drawn) | -11 | -8 | -8 | 0% | 1 | 0
COC(=O)NC1CSCC1OC(=O)CN1C(=O)c2ccccc2C1=O (stereo not drawn) | 3 | -10 | -3 | -2% | 2 | 1
COc1ccc(C(C)=O)cc1COC(=O)CSC(C)C(=O)Nc1cc(C)on1 (stereo not drawn) | 4 | 2 | -3 | -1% | 3 | 0
COc1ccccc1OCCNC(=O)C1CCN(C(C)=O)CC1 | -6 | 5 | 0 | 0% | 31* | 2
O=c1c2cc(NC(=S)NCCN3CCCCCC3)ccc2nc2n1CCCCC2 | -16 | 9 | -2 | -1% | -17 | 0
CCOc1ccc(NS(=O)(=O)c2ccc(Cl)c(N=Nc3c(O)[nH]c(=S)[nH]c3=O)c2)cc1Br | -26 | / | -8 | / | / | /
CNC(=S)N/N=C/c1ccccc1OCC(=O)O | -5 | 31* | -3 | 0% | 14 | 2
Cn1c(SCC(=O)Nc2nccs2)nnc1-c1ccc(S(=O)(=O)N2CCCC2)cc1 | -2 | 4 | 2 | -1% | 24 | 0
CCCn1c(N)c(C(=O)CSc2nnc(-c3c[nH]c4ccccc34)n2C2CC2)c(=O)[nH]c1=O | -7 | / | -2 | 0% | / | /
Cc1ccc(C)c(N2N=C(C(=O)Nc3ccc(N4CCOCC4)cc3)CCC2=O)c1 | -11 | 35* | -3 | 0% | 0 | 0
CN(CC(=O)NCCc1ccccc1)S(=O)(=O)c1cccs1 | -5 | 11 | -5 | 0% | -8 | 0
CCC(=O)C1=C(c2cccc([N+](=O)[O-])c2)N(C(=O)CC)n2c(nnc2C2CCCCC2)S1 | / | / | / | / | -4 | 1
Cc1ccc(S(=O)(=O)N2CCc3ccccc3C2CN2C(=O)c3ccccc3C2=O)cc1 (stereo not drawn) | 1 | -4 | 2 | 4% | -5 | 0
Cc1coc2c(C)c3oc(=O)c(CCC(=O)NCCCN4CCOCC4)c(C)c3cc12 | -49 | -11 | -3 | -1% | 3 | 0
O=C(CN1CCN(c2ccccc2)CC1)NC(=O)NCc1ccco1 | 0 | -15 | 2 | 0% | -11 | 39*
Cc1cccc(S(=O)(=O)c2c(N)n(Cc3ccco3)c3nc4ccccc4nc23)c1 | -9 | 4 | -3 | 0% | 45* | 3
CCOc1ccccc1CN1CCN(C/C=C/c2ccc(OC)cc2)CC1CCO (stereo not drawn) | -7 | 34* | -4 | -1% | -22 | 4
CCOC(=O)N1CCN(C(=O)Nc2ccc3oc(C)nc3c2)CC1 | ? | 44* | 7 | 0% | / | 1
Cc1ccc2[nH]c3c(=O)[nH]ncc3c2c1 | -3 | -33 | 0 | 0% | 11 | -4
SMILES | D2 PAM-1 | D2 antag | D2 ag-1 | B2AR arrestin | D2 PAM-2 | D2 ag-2
NC(=O)NNC1=Nc2cccc3cccc1c23 | -8 | -18 | 0 | 0% | 5 | 4
CCN1CCN(c2nc(Nc3ccccc3F)nc(N)c2[N+](=O)[O-])CC1 | -31 | 78* | -1 | 0% | -21 | 0
CCOC(=O)N1CCC(NC(=O)c2cc(C(=O)NCc3ccc(F)cc3)ccc2CO)CC1 | -2 | 10 | 0 | 0% | -4 | 0
COc1cc(OC)cc(C(=O)N2CCN(C(=O)c3cccc(F)c3)CC2)c1 | 6 | 31* | 1 | / | -1 | 0
CCOC(=O)C1(CCOC)CCN(Cc2nc(-c3cccs3)oc2C)CC1 | -14 | 31* | -3 | 0% | -22 | 1
CCN(CC)C(=O)c1cccc(-c2csc(C(C)(O)c3ccncc3)n2)c1 (stereo not drawn) | -2 | / | 6 | / | / | /
O=C1C=C(Nc2ccc(F)cc2)c2ccccc2C1=O | 50* | 8 | 9 | 0% | 4 | 0
O=C(NCCc1ccc(Cl)cc1)C1CCN(c2cnccn2)CC1 | 2 | 0 | 1 | 0% | -3 | -1
Cc1cc2nc(CCN(C(=S)NCC3CCCO3)C3CCCC3)[nH]c2cc1C (stereo not drawn) | -8 | 31* | -18 | 0% | -4 | 0
NS(=O)(=O)c1ccc(NC(=O)c2cc(-c3cccs3)nc3ccccc23)cc1 | -11 | -11 | 1 | 0% | 6 | 1
N/C(=N\OC(=O)c1ccc(OCC(F)(F)F)nc1)c1ccc(Cl)cc1 | 53* | 30* | ? | 0% | 4 | 0
CCOC(=O)c1cc(C)[nH]c(=O)c1C#N | 62* | -17 | -1 | 0% | 7 | 0
Cc1ccccc1C(=O)NNc1ccc([N+](=O)[O-])cc1 | 1 | 13 | 1 | / | -3 | 1
C=CCNc1nc(N2CCOCC2)nc(N2CCOCC2)n1 | 1 | 31* | 0 | 0% | -14 | -1
CC(NC(=O)c1ccccc1Cl)c1nnc(SCC(=O)Nc2ccc(C(=O)O)cc2)n1C (stereo not drawn) | -3 | 30* | 0 | 0% | -2 | -1
COc1cc(OC)cc(C(=O)Nc2ccc([N+](=O)[O-])cn2)c1 | -21 | 50* | 4 | -1% | -22 | 0
COc1ccc(N=Nc2nc3cc(Br)c(Br)cc3n2C)c(OC)c1 | -11 | 0 | -1 | 6% | -2 | 33*
Cc1nn(CC(=O)OCC(=O)Nc2c(C(C)C)cccc2C(C)C)c(C)c1[N+](=O)[O-] | -1 | -9 | -1 | 0% | -8 | 0
Fc1ccccc1NC(=S)Nc1cccnc1 | -9 | -1 | 0 | 0% | -5 | 1

Screening results (PubChem BioAssay)
